High-throughput results: PubChem, Paczesny and Yang Labs, IUPUI and University of Michigan
ST2 IL33 inh: blocks human ST2 binding to IL-33; hit rate 2.3% among 78,000; AlphaLISA ST2-Fc/biotin-IL-33 interaction, 1 h; inhibition, % for hits at 17 µM; in the data active = inhibition above about 30%
Target sequence (Q01638 whole entry, looked up): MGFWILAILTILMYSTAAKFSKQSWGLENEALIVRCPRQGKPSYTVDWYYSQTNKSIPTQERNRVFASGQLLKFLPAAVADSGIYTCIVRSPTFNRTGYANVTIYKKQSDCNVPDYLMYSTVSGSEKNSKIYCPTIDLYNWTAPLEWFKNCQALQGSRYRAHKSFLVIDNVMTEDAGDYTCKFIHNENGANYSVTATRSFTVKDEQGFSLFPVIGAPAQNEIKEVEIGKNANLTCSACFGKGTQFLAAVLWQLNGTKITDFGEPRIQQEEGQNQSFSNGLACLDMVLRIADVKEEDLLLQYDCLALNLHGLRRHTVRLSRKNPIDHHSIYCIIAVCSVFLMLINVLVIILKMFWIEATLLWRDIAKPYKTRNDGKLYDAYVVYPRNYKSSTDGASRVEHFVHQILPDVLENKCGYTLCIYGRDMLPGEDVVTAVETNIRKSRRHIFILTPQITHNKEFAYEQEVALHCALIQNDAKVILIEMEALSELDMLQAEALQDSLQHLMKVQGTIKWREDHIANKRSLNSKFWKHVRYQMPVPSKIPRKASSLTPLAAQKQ
* marks the source's active call; other numbers are inactive results; i = inactive. This is one part of a sample in which hits are shown more often than they occur.

SMILES	ST2 IL33 inh
Cc1c(-c2nc3ccccc3c(=O)o2)cccc1[N+](=O)[O-]	30.0%*
CCCCSc1nnc(-c2ccccc2N)c(=O)[nH]1	i
O=C(Nc1ccc(Nc2ccccc2)cc1)c1ccc(Cl)cc1[N+](=O)[O-]	43.0%*
O=C(O)C1CN(Cc2ccc3c(c2)Cc2ccccc2-3)CCN1 (stereo not drawn)	i
CCN(CC)C(=O)Cn1cc(C(=O)NCCCn2ccc3ccccc32)nn1	i
O=C(Cc1ccc(F)cc1)Nc1c(C(=O)Nc2cccc(F)c2)oc2ccccc12	93.0%*
O=C1S/C(=C\c2ccccc2F)C(=O)N1CNc1cccc(F)c1	i
COc1ccc(NC(=O)NC2CCCN(C3CCCCCC3)C2)cc1OC (stereo not drawn)	i
Cc1c(Cl)cccc1NC(=O)c1ccccc1	i
CCOC(=O)C1(Cc2ccc(Cl)cc2)CCN(C(=O)C2Cc3ccccc3O2)CC1 (stereo not drawn)	i
Cc1ccc(N2C(=O)CC(Sc3ncn[nH]3)C2=O)cc1C (stereo not drawn)	36.0%*
Cc1nn(Cc2ccc(F)cc2)c(C)c1NC(=O)c1cc(-c2ccc(F)cc2)on1	i
[O-][n+]1c2c(nn1-c1ccccc1)-c1nonc1CC2	i
CN(CC(=O)Nc1ccc(C(=O)O)cc1)S(=O)(=O)c1ccccc1	i
CCCc1nc(N2Cc3cnn(CCO)c3C2)c2cnn(C)c2n1	i
Cc1ccccc1NC(=O)CSC1=Nc2ccccc2C2=NC(c3ccccc3)C(=O)N12 (stereo not drawn)	i
O=C(c1ccccc1C(F)(F)F)N1CCN=C1SCc1ccccc1	i
Cc1nn(CCNS(=O)(=O)NCc2ccccc2)c(C)c1Cl	i
CN(Cc1ccccc1)Cc1cn([C@H]2CO[C@H]3[C@@H]2OC[C@@H]3NCCCc2ccccc2)nn1	i
N#Cc1nc(COc2ccccc2F)oc1N1CCCC1	53.0%*
Cc1ccc(CNS(=O)(=O)NCc2ccccc2)c(F)c1F	i
CCOc1cc(/C=C2/NC(=O)NC2=O)c(Br)cc1O	i
COc1ccc(S(=O)(=O)N2CCN(S(=O)(=O)c3ccc(C)cc3)CC2)cc1	i
CCCCOc1ccc(C(=O)Nc2ccc(OCC)cc2[N+](=O)[O-])cc1	i
O=C(Oc1cc(O)c2c(c1)O[C@@H](c1ccc(O)c(O)c1)[C@H](O)C2)c1cc(O)c(O)c(O)c1	i
SMILES	ST2 IL33 inh
O=C(O)COc1ccc(NC(=O)C2CCCCC2)cc1	i
O=C(NC1C[C@@H]1c1ccccc1)[C@@H]1CC1c1ccccc1 (stereo partly drawn)	i
Cc1nn(-c2ccccc2)c(Cl)c1C(=O)Nc1cccc(Cl)c1	i
CN(C(=O)Cc1c(C(=O)O)[nH]c2ccccc12)c1ccc(Cl)cc1	i
O=C(COc1ccc(Br)cc1)Nc1cc(-c2nc3ncccc3o2)ccc1Cl	i
COC(=O)[C@@H]1Cc2ncn(Cc3ccc(OC)cc3)c2CN1Cc1cccc(C#N)c1	41.0%*
COc1cccc(F)c1-c1ccc(C(=O)NC(C)(C)C)o1	i
O[C@@H]1C[C@@H](c2nc(-c3ccc4c(c3)OCO4)no2)N(C2CCOCC2)C1	33.0%*
CN(CCCNC(=O)C1CCCN1c1nnc(N2CCCC2=O)s1)C1CCCCC1 (stereo not drawn)	i
Cc1ccc(-c2onc3ccc(Cl)cc23)cc1	45.0%*
CCCc1nc(N)c(C#N)c(-c2ccccc2Cl)c1CC	i
COc1cc(C=O)cc(C=O)c1O	i
Cc1ccc(Nc2nc(-c3ccc([N+](=O)[O-])cc3)cs2)cc1C	33.0%*
COc1cc(CN2CCCCCC2)c([N+](=O)[O-])cc1OC	i
CCOc1ccc(CCN2C(=O)CCC2(C)C(=O)NC2CCCC2)cc1OCC (stereo not drawn)	i
CC(C)(C)c1ccc(C(=O)Nc2sc3c(c2C(N)=O)CCCC3)cc1	i
Cc1ccc(OCC(=O)Nc2ccc(C)c(OCc3cc(=O)n4cccc(C)c4n3)c2)cc1C	i
CC1CC(=O)N(CC(=O)Nc2ccc(Br)cc2)c2ccccc2S1 (stereo not drawn)	i
NS(=O)(=O)c1ccc(Nc2nc(-c3ccccn3)cs2)cc1	i
CCOc1ccc2c(=O)c(-c3ccc(F)cc3)c(C)oc2c1	i
O=C(c1ccccc1)N1CCC(C(=O)N2CCN(Cc3ccccc3)CC2)CC1	i
COc1ccccc1/C=C/C1=NC(=C\c2ccc(C)cc2)/C(=O)O1	38.0%*
COc1ccc(NC(=O)Cc2c(C(=O)O)[nH]c3ccc(Cl)cc23)cc1OC	i
COc1cc(-c2nc(CN3[C@@H]4CC[C@H]3CNC4)c(C)o2)cc2c1OCO2	i
C/C(=C\c1ccc(-c2ccc(Cl)c(C(=O)O)c2)o1)[N+](=O)[O-]	32.0%*
SMILES	ST2 IL33 inh
CCc1ccc(S(=O)(=O)N=C2C=C(Nc3cccc(C(=O)O)c3)C(=O)c3ccccc32)cc1	52.0%*
Cc1[nH]nc(CCC(=O)N2CC(c3cccnc3)C2)c1C	i
CC(C)c1[nH]nc2c1C1(CCN(Cc3ccccc3)CC1)C(C#N)=C(N)O2	31.0%*
CC(Sc1nc2c(c(=O)n1-c1ccc(F)cc1)SCC2)c1ccccc1 (stereo not drawn)	i
CCCCN(CC)S(=O)(=O)c1ccc2[nH]c(=O)cc(C(=O)NC(C)CC)c2c1 (stereo not drawn)	i
CC(C)CN1C(=O)c2ccc(S(=O)(=O)c3ccc4c(c3)C(=O)N(CC(C)C)C4=O)cc2C1=O	i
O=C(CSC1=NC(=O)C(c2ccccc2)C(=O)N1)Nc1ccc(Cl)cn1 (stereo not drawn)	i
Cc1ccc(CSC2=NCCN2C(=O)c2cccc(C)c2)cc1	i
CC(=O)Nc1nc(-c2ccc(Cl)cc2)nc2c1c(=O)oc1ccccc12	i
O=C(Nc1ccc(Oc2ccccc2)cc1)C1CC1	i
COc1cccc(CN2CCCC3(CCN(Cc4ccc(CO)o4)C3)C2)c1OC (stereo not drawn)	i
CN(C)CCN(C)Cc1cccc(Cl)c1	i
N=C1S/C(=C/c2ccc(-c3ccccc3C(=O)O)o2)C(=O)N1c1nccs1	i
O=C(Nc1ccc(Cl)cc1)C1CCN(S(=O)(=O)c2cccs2)CC1	i
Cc1noc(C)c1C(=O)N1CCC2(CCCN(CC3CC3)C2=O)C1 (stereo not drawn)	i
C=CCOc1ccc(C=Nc2ccc(Cl)cc2)cc1	i
Cc1ccccc1-c1nc(CN2CCN(C(=O)c3ccc[nH]3)CC2)c(C)o1	i
Cc1nc2ccccc2c2c1C(=O)N(c1cccc(Cl)c1)C2=O	i
CN(CCNC(=O)C1CCCN1c1nnc(N2CCCC2=O)s1)C1CCCCC1 (stereo not drawn)	i
COc1ccc(NC(=O)c2ccc(CN3CCNC(=O)C3)cc2)c(OC)n1	i
CCOC(=O)N1CCN(C2CCCN(C(=O)CC3CCCC3)C2)CC1 (stereo not drawn)	i
CCN1C(=O)N(CCc2ccccc2)C2(CCN(CCc3ccccc3)CC2)C1=O	33.0%*
Cn1c(=O)c2c(-c3ccccc3)n(N)cc2n(C)c1=O	i
CC1=C(C(=O)OC2CCCCC2)C(c2ccc(F)cc2)n2ncnc2N1 (stereo not drawn)	i
CCN(CC)c1ccc(C=Nc2ccc(OC)cc2OC)c(O)c1	35.0%*
